23 compounds from PubChem BioAssay (Tox21) can be followed below.

The target in test [1] is Progesterone receptor (Homo sapiens) (UniProt P06401). As to the kind of experiment: qHTS assay to identify small molecule agonists of the progesterone receptor (PR) signaling pathway (AID 1346784; calls by dose curve; further: nearly all actives have a fitted effect of over 30% in size). Summed up:
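Using charcoal-stripped serum (2%) to limit endogenous steroids, PR-UAS-bla HEK 293T cells received compounds for 16 hr at 37C after 6 hr plating; beta-lactamase FRET fluorescence was recorded following 2 hr substrate loading at room temperature.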

For test [2] the target is unchanged. As to the kind of experiment: qHTS assay to identify small molecule antagonists of the progesterone receptor (PR) signaling pathway (AID 1346795; active means well fitted inhibition curve with a large enough effect in the signal ratio in the repeat runs, not every such curve was filed as active; the % refers to the signal ratio; further: potency means the concentration at half of the fitted maximal effect). Summed up: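 Inhibition of R5020-induced (1 nM final) beta-lactamase reporter signal in PR-UAS-bla HEK293T cells was scored by FRET fluorescence after overnight (16 hr) compound treatment.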
The nature of test [3]: qHTS assay to identify small molecule antagonists of the progesterone receptor (PR) signaling pathway - cell viability counter screen (AID 1346798). Further: series mostly up to about 92 µM; nearly all actives have a fitted effect of over 50% in size. A digest of the protocol:
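ATP content as viability readout: CellTiter-Glo luminescence, 30 min room temperature, in PR-UAS-bla HEK293T cells after 16 hr compound/R5020 treatment at 37C and 5% CO2.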

The nature of test [4]: qHTS assay to identify small molecule agonists of the progesterone receptor (PR) signaling pathway - cell viability counter screen (AID 1346799; calls by dose curve; further: nearly all actives have a fitted effect of over 45% in size). A digest of the protocol: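 Cytotoxicity in PR-bla HEK293T cells: 16 h compound, 37C; CellTiter-Glo added post-FRET read; luminescence after 30 min RT.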
Test [5] in a line: qHTS assay to identify small molecule antagonists of the TGF-beta/Smad signaling pathway - cell viability counter screen (AID 1346824). Further: nearly all actives have a fitted effect of over 50% in size. A digest of the protocol:
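SBE-bla HEK 293T cells, incubated overnight, then compound plus 0.25 ng/mL TGF-beta1 (stock added) for 5 hr at 37 C. Viability was read in the same wells by CellTiter-Glo luminescence after 30 min at room temperature.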

The nature of test [6]: qHTS assay to identify small molecule agonists of the TGF-beta/Smad signaling pathway - cell viability counter screen (AID 1346829). Further: top concentration of the series differs between compounds; nearly all actives have a fitted effect of over 45% in size. Summed up: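 HEK 293T SBE-bla line, 5 hr compound exposure at 37 C, multiplexed CellTiter-Glo viability read by luminescence.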
The nature of test [7]: qHTS assay to identify small molecule agonists of the TGF-beta/Smad signaling pathway (AID 1346859; active means well fitted activation curve with a large enough effect in the signal ratio in the repeat runs, not every such curve was filed as active; the % refers to the signal ratio; further: series mostly up to about 77 µM). A digest of the protocol:
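Stable Smad binding element-beta-lactamase HEK 293T cells; 5 hr compound exposure at 37 C under 5% CO2; 2 hr room-temperature substrate step; fluorescence excited at 405 nm, collected at 460 nm and 530 nm.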

Test [8] has as its target Thyrotropin-releasing hormone receptor (Homo sapiens) (UniProt P34981). Nature of the test: qHTS assay to identify small molecule antagonists of the thyrotropin-releasing hormone receptor (TRHR) signaling pathway (AID 1346877; active means well fitted inhibition curve with a large enough effect in the repeat runs, not every such curve was filed as active; further: series mostly up to about 51 µM). Summed up:
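Antagonism is measured as suppression of the calcium response to 1 nM TRH in TRHR-HEK293 cells that have been dye-loaded for 2 h at 37 °C after overnight plating. Each compound is tested at 15 concentrations in triplicate.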

The target is the same in test [9]. As to the kind of experiment: qHTS assay to identify small molecule agonists of the thyrotropin-releasing hormone receptor (TRHR) signaling pathway (AID 1346891; calls by dose curve;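 further: HEK293 cells expressing TRHR with calcium dye readout; series mostly up to about 58 µM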). Summed up:
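In 1536-format, 1500 TRHR-Hek293 cells per well grew 18 h, took up calcium dye for 2 h at 37 °C, received compound, and were read kinetically; 15-point titrations, triplicates.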

Test [10] can be described thus: Human pregnane X receptor (PXR) small molecule agonists, qHTS cell viability counter screen (AID 1346977). Further: nearly all actives have a fitted effect of over 50% in size. Further: potency means the concentration at half of the fitted maximal effect. Summed up: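 Readout is CellTiter-Fluor fluorescence from PXR-Luc HepG2 cells. Plated cells rested 5hr, then were treated with compounds for 24hr at 37C and 5% CO2, with reagent present during the last hour.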

SMILES strings stand for the structures. Unmarked numbers belong to inactive results. Inconclusive results are not listed. Calls of active or inactive are those of the source. Unless noted, the call rests on the fitted dose curve; in most records, active means well fitted curve in the direction sought with a large enough effect in the repeat runs; inconclusive means weak or mixed curves; inactive means no such curve, though single readings can be large; an effect the other way counts as inactive or inconclusive.
On the % scale 0 is the no-effect control and ±100 the full control effect.

Progesterone receptor (Homo sapiens), sequence (P06401 whole entry, looked up): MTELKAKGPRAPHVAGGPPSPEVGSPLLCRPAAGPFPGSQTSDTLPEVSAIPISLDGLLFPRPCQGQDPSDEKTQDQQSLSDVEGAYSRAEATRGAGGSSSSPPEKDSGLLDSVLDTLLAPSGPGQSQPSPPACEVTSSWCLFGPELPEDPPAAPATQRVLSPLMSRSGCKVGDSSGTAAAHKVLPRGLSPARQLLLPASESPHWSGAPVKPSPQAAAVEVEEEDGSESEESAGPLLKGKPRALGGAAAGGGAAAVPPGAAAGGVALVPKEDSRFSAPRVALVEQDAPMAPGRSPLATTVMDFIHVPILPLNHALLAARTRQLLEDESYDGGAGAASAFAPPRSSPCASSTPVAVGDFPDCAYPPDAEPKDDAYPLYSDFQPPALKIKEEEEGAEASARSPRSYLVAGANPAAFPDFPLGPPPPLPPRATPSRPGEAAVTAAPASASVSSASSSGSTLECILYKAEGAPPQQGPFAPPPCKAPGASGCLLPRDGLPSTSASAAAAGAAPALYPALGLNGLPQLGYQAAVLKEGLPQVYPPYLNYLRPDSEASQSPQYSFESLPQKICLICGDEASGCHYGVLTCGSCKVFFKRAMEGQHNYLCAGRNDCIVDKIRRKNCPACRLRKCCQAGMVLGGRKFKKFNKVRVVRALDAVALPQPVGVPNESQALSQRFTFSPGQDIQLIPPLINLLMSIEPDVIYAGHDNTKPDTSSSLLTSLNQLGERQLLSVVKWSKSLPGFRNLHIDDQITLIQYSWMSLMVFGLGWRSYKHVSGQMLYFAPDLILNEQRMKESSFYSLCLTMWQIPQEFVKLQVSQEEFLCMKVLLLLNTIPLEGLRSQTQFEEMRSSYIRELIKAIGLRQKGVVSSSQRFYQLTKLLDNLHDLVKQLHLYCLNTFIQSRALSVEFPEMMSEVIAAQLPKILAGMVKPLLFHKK
Thyrotropin-releasing hormone receptor (Homo sapiens), sequence (P34981 whole entry, looked up): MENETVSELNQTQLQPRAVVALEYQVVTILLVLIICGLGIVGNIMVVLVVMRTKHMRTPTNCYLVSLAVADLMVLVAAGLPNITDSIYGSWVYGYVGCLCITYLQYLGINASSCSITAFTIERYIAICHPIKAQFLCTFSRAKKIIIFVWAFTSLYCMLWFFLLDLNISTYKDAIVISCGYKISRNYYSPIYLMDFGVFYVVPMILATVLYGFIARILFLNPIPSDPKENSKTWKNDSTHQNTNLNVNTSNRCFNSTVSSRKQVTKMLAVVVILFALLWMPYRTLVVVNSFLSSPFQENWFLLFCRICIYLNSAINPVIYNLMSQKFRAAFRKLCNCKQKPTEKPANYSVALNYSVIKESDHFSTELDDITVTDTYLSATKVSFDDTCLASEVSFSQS

As to `Clc1ccc(C(Cl)(Cl)Cl)cc1Cl`, the Potency result in test [1], in test [2], in [3], in test [4], in [5] and in test [6] was “inactive” in each case. In addition, the Potency result in test [8], in [9] and in [10] was “inactive” each time. Moreover, in test [7], the call was inactive.
Regarding `Cc1nn(-c2cc(NS(C)(=O)=O)c(Cl)cc2Cl)c(=O)n1C(F)F`, the Potency result in test [1], in [2], in test [3], in test [4], in [5] and in test [6] was “inactive” in each case. The Potency result in [8], in [9] and in [10] was “inactive” in each case. In addition, the compound was classed as inactive in test [7].
As to `CCCC[N+]1(C)CCCC1` (tested in a mixture with another compound), the Potency result in test [1], in test [2], in test [3], in test [4], in [5] and in [6] was “inactive” throughout. Also, in [7], the compound was called inactive.
As to `CN1C(=O)[C@@H](NC(=O)c2cc3ccccc3[nH]2)N=C(c2ccccc2)c2ccccc21`, the Potency result in [1], in test [2], in test [3], in test [4], in test [5] and in test [6] was “inactive” each time. Besides, the Potency entry in test [8], in test [9] and in test [10] was “inactive” throughout. The compound was classed as inactive in test [7].
Consider `O=[N+]([O-])c1ccc(CCl)cc1`, for which the Potency entry in test [1], in [2], in test [3], in test [4], in test [5] and in test [6] was “inactive” throughout. Moreover, the Potency result in test [10] was “inactive”. Further, in test [7], the outcome was inactive.
For `COc1cnc(OC)n2nc(NS(=O)(=O)c3c(OCC(F)F)cccc3C(F)(F)F)nc12`, the Potency result in [1], in test [2], in test [3], in test [4], in test [5] and in test [6] was “inactive” in each case. Moreover, the Potency entry in [8], in test [9] and in test [10] was “inactive” in each case. In addition, the compound was called inactive in test [7].
With `[O]=[Cr][O][Cr]=[O]`, the Potency entry in test [1], in test [2], in [3], in test [4], in test [5] and in [6] was “inactive” in each case. The Potency result in test [8], in [9] and in test [10] was “inactive” each time. The compound was called inactive in test [7].
For `Brc1cccc(-c2ccccc2)c1`, the Potency entry in test [1], in [2], in [3], in test [4], in test [5] and in [6] was “inactive” throughout. Besides, the Potency entry in test [8], in [9] and in test [10] was “inactive” each time. In addition, the compound was classed as inactive in test [7].
As to `Cc1cc2c3c(c1)C(c1ccccc1)=N[C@@H](NC(=O)c1ccncc1)C(=O)N3CC2`, the Potency entry in test [1], in test [2], in [3], in [4], in test [5] and in [6] was “inactive” in each case. Moreover, the Potency result in test [8], in [9] and in [10] was “inactive” in each case. The result in [7] was inactive.
As for `CCC(C)Br` (stereo not given), the Potency result in test [1], in test [2], in test [3], in test [4], in [5] and in test [6] was “inactive” each time. The Potency result in [8], in test [9] and in test [10] was “inactive” each time. The outcome in [7] was inactive.
Consider `COCCC#N`, for which the Potency entry in test [1], in test [2], in test [3], in [4], in test [5] and in test [6] was “inactive” in each case. Moreover, the Potency result in test [10] was “inactive”. The call in [7] was inactive.
Take `CC1(C)C(C=C(Cl)Cl)C1C(=O)OC(C#N)c1ccc(F)c(Oc2ccccc2)c1` (stereo not given): the Potency result in [1], in test [3], in test [4], in test [5], in test [6] and in test [8] was “inactive” throughout. Also, the Potency entry in test [9] and in [10] was “inactive” in each case. Also, the Potency in test [2] was 13.7 µM (active). In addition, in test [7], the outcome was inactive.
Consider `ClCBr`, for which the Potency result in test [1], in [2], in test [3], in test [4], in test [5] and in test [6] was “inactive” in each case. Also, the Potency entry in test [8], in test [9] and in test [10] was “inactive” throughout. Also, the outcome in test [7] was inactive.
As to `Cc1cnc2c(C(=O)O)c(Cl)ccc2c1`, the Potency result in [1], in test [2], in test [3], in test [4], in test [5] and in test [6] was “inactive” throughout. The Potency result in test [8], in test [9] and in test [10] was “inactive” in each case. Besides, the outcome in [7] was inactive.
With `C#CC1(O)CCCCC1`, the Potency entry in test [1], in [2], in test [3], in test [4], in [5] and in test [6] was “inactive” throughout. For the same compound, the Potency result in test [8], in [9] and in [10] was “inactive” throughout. The call in [7] was inactive.
Take `C=CC(=C)C`: the Potency result in [1], in test [2], in test [3], in test [4], in test [5] and in [6] was “inactive” in each case. The Potency entry in test [8], in test [9] and in test [10] was “inactive” in each case. Also, the outcome in [7] was inactive.
Take `Clc1c(Cl)c(Cl)c(Cl)c(Cl)c1Cl`: the figures for the activation in [1], in [7] and in [9] were -0.806% [at 8.39 µM], -0.619% [at 6.97 µM] and -0.641% [at 5.23 µM], respectively. Moreover, the activity change, negative = inhibition in test [2] is -1.77% [at 8.39 µM]. Further, the activity change, negative = cytotoxicity was -0.673% [at 8.39 µM] in [3], 14.7% [at 8.39 µM] in test [4], 6.4% [at 6.97 µM] in [6] and 0.664% [at 8.39 µM] in [10]. Besides, the viability change, negative = cytotoxic in [5] is 1.21% [at 6.97 µM]. Moreover, in test [8], the activity, negative = inhibition was 0.118% [at 4.65 µM].
For `[O-][Cl+3]([O-])([O-])O`, the Potency entry in test [1], in [2], in test [3], in test [4], in test [5] and in [6] was “inactive” throughout. Further, the Potency entry in test [8], in test [9] and in [10] was “inactive” each time. The outcome in test [7] was inactive.
Turning to `CCCCON=O`, the Potency entry in [1], in test [2], in [3], in test [4], in [5] and in test [6] was “inactive” each time. The Potency entry in [8], in test [9] and in test [10] was “inactive” in each case. In addition, the outcome in test [7] was inactive.
As for `C=Cc1cccc(CCl)c1`, the Potency entry in [1], in [2], in test [3], in [4], in test [5] and in [6] was “inactive” each time. In addition, the Potency result in [8] and in test [9] was “inactive” each time. The call in [7] was inactive.
On to `O=C(Cl)c1ccccc1F`, for which the Potency result in test [1], in test [2], in test [3], in [4], in test [5] and in test [6] was “inactive” each time. In addition, the Potency entry in [10] is “inactive”. In addition, the compound was called inactive in test [7].
With `CC(C)=CCN1CC[C@@]2(C)c3cc(O)ccc3C[C@@H]1[C@@H]2C`, the Potency result in test [1], in [2], in test [3], in [4], in test [5] and in test [6] was “inactive” throughout. Moreover, the Potency result in test [8] and in test [9] was “inactive” in each case. The compound was called inactive in test [7]. Also, in [10], the Potency was 17 µM (active).
`O=P(Cl)(Cl)Cl`: the Potency result in test [1], in [2], in test [3], in test [4], in test [5] and in [6] was “inactive” throughout. Besides, the Potency entry in test [8], in test [9] and in test [10] was “inactive” throughout. Besides, in test [7], the compound was classed as inactive.
